Source: PubChem (National Center for Advancing Translational Sciences (NCATS))
HCV inh – HCV inhibition. Huh7.5.1 HCVcc-Cre infection, luciferase reporter, 44 h. Potency, µM (top dose mostly 41.8 µM), without a hit: top-dose activity change, negative = inhibition, usual class: inhibitors. actives 3.4% (n = 340,000). AID 651820; note: potency is the fitted concentration of half-maximal effect; % is set by controls: 0 for no effect and ±100 for the full control effect
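Cells (1,000/well) were plated 4 h before compound, then infected with HCVcc-Cre virus (~0.5 moi). After 44 h further culture, infection was read as luciferase luminescence following a 15 min substrate incubation at room temperature.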
Shiga toxin inh – inhibitors of Shiga toxin in Vero cells. Vero cells, Shiga toxin protein synthesis inhibition reporter. inhibition, % at 38.7 µM. actives 9.2% (n = 290,000); in the data active = inhibition mostly above about 28%, no sharp cut-off; inactive = mostly below about 43%; note: 0% is about no effect
Cycloheximide cs – affects cycloheximide protein synthesis inhibition readout, counter-screen; max response, %; cell reporter, cycloheximide protein synthesis inhibition counterscreen; actives 12% (n = 300,000); in the data active = max response mostly above about 13%, no sharp cut-off; inactive = mostly below about 14%; note: read at 38.3 µM for the half of the compounds with a filed dose; 0% is about no effect
Pf growth 48h – inhibits P. falciparum growth in the first generation, 48 h; P. falciparum luciferase growth in erythrocytes, 48 h; actives 5.9% (n = 310,000); AID 504832; Potency, µM (series often up to 28.7 µM), without a hit: top-dose activity change, negative = inhibition, actives largely listed as inhibitors; note: potency is the fitted concentration of half-maximal effect; % is set by controls: 0 for no effect and ±100 for the full control effect
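Read-out is firefly luciferase luminescence from an integrated reporter in P. falciparum, so falling signal marks reduced parasite growth. Infected erythrocytes were at 2% hematocrit and 0.1% parasitemia (final) in Albumax-supplemented RPMI 1640.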
Pf growth 96h – P. falciparum growth inhibition at 96 hours; P. falciparum luciferase reporter growth, 96 h; AID 504834; Potency, µM (series often up to 28.7 µM), inactives show at the highest dose activity change, negative = inhibition, usual class: inhibitors; actives 6.9% (n = 320,000); note: potency is the fitted concentration of half-maximal effect; % is set by controls: 0 for no effect and ±100 for the full control effect
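Luminescence readout: decreased luciferase signal marks inhibited growth of reporter-expressing P. falciparum in infected red cells (2% hematocrit, 0.05% parasitemia final), exposed to compound two generations (96 h, 37 C, 5% CO2).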
HCMV antiviral – inhibitors of human cytomegalovirus; HFF cells, HCMV-luciferase reporter, 72 h; stronger effect = lower value; AID 1259415; actives 4.5% (n = 410,000); activity change, negative = inhibition, % at 57.5 µM; in the data active = activity change below about -60%; inconclusive = no clear call, values can overlap the other calls; inactive = above about -39%; note: % is set by controls: 0 for no effect and ±100 for the full control effect
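Human foreskin fibroblasts infected with luciferase-reporter HCMV at MOI 1 PFU/cell, compounds at two doses. Luciferase measured 72 h post infection; normalized to buffer-only basal and Salinomycin (10uM) controls.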
The depositor's hits bear a star; ? = inconclusive; / = no result given; ! = not active in a repeat. Shown are actives, neighbours in structure and some others; about 21% of the full set was active somewhere. Unless noted, calls come from the whole dose curve; as a rule, active = well fitted inhibition curve with a large enough effect; inconclusive = small, poorly fitted or top-dose-only effect, or another doubt; inactive = no such curve, though single readings can be large or run the other way.

SMILES | HCV inh | Shiga toxin inh | Cycloheximide cs | Pf growth 48h | Pf growth 96h | HCMV antiviral
CN(C(=O)CS(=O)(=O)c1cccc(Cl)c1)c1ccccc1 | -6% | -9 | -8 | 4% | ? | 12
Oc1ccccc1/C=N/N1CCCCC1 | -3% | 85* | 40* | 6% | 31% | 7
CCn1cc2nc(SCC(=O)Nc3ccc(OC)cc3OC)n(Cc3ccc(Cl)cc3)c(=O)c2n1 | / | / | / | / | / | -29
Cc1cccc2c3c(ccc12)C1=C(C(=O)C3=O)[C@@H](C)CO1 | / | 19 | 29 | / | / | /
Cc1cccnc1NC(=O)c1cccc(S(=O)(=O)N2CCCc3ccccc32)c1 | -25% | 19 | 26* | ? | ? | -1
CCC(C)[C@H](NC(=O)[C@@H]1Cc2c([nH]c3ccccc23)C2c3ccccc3C(=O)N21)C(=O)N1CCC[C@@H]1C(=O)O (stereo partly drawn) | -2% | 11 | 0 | ? | 10µM* | 7
CC(C)C[C@H](NC(=O)[C@H](Cc1ccccc1)NC(=O)[C@H](Cc1ccccc1)NC(=O)[C@@H](N)CO)C(=O)N[C@@H](CCCN=C(N)N)C(=O)N[C@@H](CC(N)=O)C(=O)O | / | -5 | -8 | / | / | /
Cc1ccc(C)c(N(CC(=O)Nc2cc(Cl)ccc2Oc2ccccc2)S(C)(=O)=O)c1 | 1% | -10 | -4 | ? | 15µM* | 4
COc1cccc(NC(=S)NCc2ccncc2)c1 | 16% | -12 | -2 | 6% | 8.3µM* | -33
Cc1ccc(NC(=O)CNc2cccc(Br)c2)cc1S(=O)(=O)N1CCOCC1 | ? | / | / | / | / | -27
CC(C)=NOCC(=O)Nn1c(COc2ccccc2)nc2ccccc2c1=O | 15% | -24 | -3 | 15% | -27% | 46
COc1cc(OC)cc(C(=O)Nc2ccc(S(=O)(=O)N3CCCCC3c3cccnc3)cc2)c1 (stereo not drawn) | / | / | / | / | / | -68*
Cc1cccc(-c2ocnc2C(=O)Nc2ncc(C)s2)c1 | / | / | / | / | / | 0
CNC(=O)c1c(NC(=O)c2cc(=O)c3ccccc3o2)sc2c1CCC2 | / | / | / | / | / | 31
CC(=O)c1ccc(-c2cccs2)s1 | 10% | 36* | 24* | 50% | 22% | -32
FC(F)Sc1ccc(Nc2ncnc3nc[nH]c23)cc1 | 13% | 11* | 36* | 66% | 0% | 65
O=C(Nc1ccc2nc(-c3ccccc3)[nH]c2c1)c1ccco1 | ? | 47* | 36* | ? | -11% | -67*
O=C(Nc1ccc([N+](=O)[O-])cc1)Nc1ccc(Cl)cc1F | 3% | -6 | 9 | 4.1µM* | 33% | -99*
O=C(Nc1ccc(O)c(-c2nc3ccccc3o2)c1)c1ccco1 | / | / | / | / | / | 6
O=C(O)CCCNc1cc(N2CCC3(CC2)OCCO3)c2noc3c2c1C(=O)c1ccccc1-3 | / | 54* | 24* | ? | -24% | /
COc1ccc(CN2C(=O)C(C)Nc3ncnc(N4CCOCC4)c32)cc1 (stereo not drawn) | 0% | / | / | / | / | -65*
Cc1ccccc1NC(=O)CSc1nc2ccc(NC(=O)c3ccco3)cc2s1 | / | / | / | / | / | -25
O=c1cc(C(F)(F)F)[nH]c2ccccc12 | -1% | -9 | -2 | -2% | ? | 13
CCC(=O)Nc1ccc(C(=O)COC(=O)c2nc3nccc(C)n3n2)cc1 | 11% | / | / | 15% | -13% | -13
O=C(c1ccc(Cl)cc1)C1CCCN(Cc2ccc3nonc3c2)C1 (stereo not drawn) | 22µM* | 21 | 1 | 0% | 10µM* | -25
SMILES | HCV inh | Shiga toxin inh | Cycloheximide cs | Pf growth 48h | Pf growth 96h | HCMV antiviral
CCCCN(C)CCNC(=O)c1ccc2c(=O)n(CCc3ccccc3)c(=O)[nH]c2c1 | / | / | / | / | / | 4
CC1CCC(CN2C(Nc3ccccc3)=NC[C@@H]2C)CC1 (stereo partly drawn) | -25% | 11 | -2 | 32% | 54% | -37
CCOc1cc2c(cc1OCC)-n1cccc1C(c1cccc(OCC)c1O)NC2 (stereo not drawn) | ? | 8 | 7 | 15µM* | -20% | 9
C/C(=N\NC(N)=O)c1ccccc1 | 7% | 18 | -4 | 11% | 20% | -19
O=C(NCCCN1CCOCC1)c1cc2c([nH]c3ccccc32)c(-c2cccc(Br)c2)n1 | ? | -3 | -1 | 2.3µM* | 3.3µM* | -21
O=S(=O)(c1ccc(SCCOc2ccc(F)cc2)nc1)N1CCCC1 | 16µM* | / | / | ? | ? | ?
O=C(OCC(=O)N1CCc2ccccc2C1)c1cccs1 | 1% | 77* | 47* | 1.5µM* | -7% | -25
CCOC(=O)c1[nH]c(C)c(C(=O)OCC(=O)N2CCc3ccccc32)c1C | 11% | 25 | 1 | / | ? | 8
